# Reference: PubChem BioAssay
# Values joined by “and” are separate entries in the source; they are usually repeats but may differ in a detail not shown here. Identical values can stand only once. More than one record can exist for a structure, and the calls need not agree. Active and inactive are the calls of the source.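 Rule for the calls, unless noted: active = thallium flux through the channel raised or lowered by more than 3 SD from vehicle-only wells, actives on both sides; inactive = the rest.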
# Experiments:
# [1] = tested on: Hepatitis C virus NS3 helicase; assay: blockers of NS3h binding to DNA – biochemical, fluorescence polarization, NIH Clinical Collection, primary screen (AID 743270; call rule not given here); conditions: NS3 helicase binding to Cy5-dT15 DNA, stronger effect = higher value, concentration not given here
# [2] = biological target: Single-stranded DNA-binding protein (Escherichia coli (strain K12)) (UniProt P0AGE0); assay: SSB-ssDNA binding inhibitors – biochemical, fluorescence polarization, NIH Clinical Collection, counter-screen for HCV NS3 helicase inhibitor project (AID 743271; in the data active = inhibition above about 28%); conditions: E. coli SSB-DNA binding, stronger effect = higher value, concentration not given here
# [3] = compounds distorting NS3 helicase fluorescence signal – biochemical, NIH Clinical Collection, artefact control for HCV NS3 helicase inhibitor project (AID 743272; call rule not given here;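 note: HCV NS3 helicase with a Cy5 labelled single stranded DNA probe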); conditions: fluorescence interference counterscreen, HCV NS3 helicase assay; stronger effect = lower value
# [4] = Wnt pathway potentiators raising nuclear beta-catenin – imaging, WNT3A-conditioned medium, mouse C2C12, NPC library, primary screen (AID 1117326; in the data active = nuclear beta-catenin stimulation mostly above about 4.2%, no sharp cut-off; inactive = mostly below about 10%); conditions: stronger effect = higher value
# [5] = stimulators of insulin release from INS-1E, primary screen, cell-based, 5 mM glucose, NPC library (AID 1117329;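 active = compound raises insulin release from rat beta cells at 5 mM glucose, no numeric limit stated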); conditions: rat INS-1E insulin secretion, at 10 µM, stronger effect = higher value
# [6] = growth inhibition of GSK3B-pretreated HCT116 cells – cell-based, CellTiter-Glo, 0.2 to 20 µM (AID 1117336;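 active = compounds lowering colon cancer cell viability after pretreatment blocking the GSK3B kinase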); conditions: HCT116 viability after GSK3B inhibitor, at 20 µM, stronger effect = higher value
# [7] = inhibition of endothelial tube formation, primary screen, imaging, VEGF stimulated, CD31 staining, tube area, NPC library (AID 1117340;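 active = compound that reduces growth-factor-driven endothelial tube area in a mixed cell culture, no cutoff stated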); conditions: VEGF-stimulated ADSC/ECFC co-culture, at 10 µM, stronger effect = higher value
# [8] = GLP1 release stimulators, primary, NCI-H716, NPC library (AID 1117341;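 active = compound raises GLP1 secretion from the human gut endocrine cells, with no numeric limit stated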); conditions: NCI-H716 cells, at 10 µM, stronger effect = higher value
# [9] = HCT116 colon cancer cell growth inhibition, primary screen, CellTiter-Glo luminescence, NPC library (AID 1117342;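 active = compounds that lower survival of HCT116 colon cancer cells in the luminescence readout, no numeric limit stated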); conditions: at 20 µM (top of the series)
# [10] = reduced SW480 viability measured with CellTiter-Glo, NPC library, primary (AID 1117343;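 active = compounds that lower viability of the colon cancer cells in the luminescence readout, with no numeric limit stated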); conditions: CellTiter-Glo luminescence; at 20 µM (top of the series)
# [11] = NPC library primary testing for decreased DLD-1 cell viability via CellTiter-Glo (AID 1117346;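 active = compounds that lower survival of DLD-1 colon cancer cells in the luminescence readout, no cutoff given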); conditions: DLD-1 viability, CellTiter-Glo luminescence; at 20 µM (top of the series)
# [12] = biological target: 6-phosphogluconate dehydrogenase, decarboxylating (Homo sapiens) (UniProt P52209); assay: inhibition of human phosphogluconate dehydrogenase – biochemical, recombinant enzyme, NADPH absorbance, primary screen (AID 1159550;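 active = at least 20% inhibition of 6-phosphogluconate dehydrogenase activity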); conditions: recombinant 6PGD, NADPH absorbance 341 nm; at 10 µM; stronger effect = higher value
# [13] = viability loss with induced miR-34 in A549 – imaging, A549 dox-inducible miR-34, nuclei and caspase counts, primary screen (AID 1347080;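 active = compounds whose cell count with miR-34 switched on is under 0.7 times the count with it off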); conditions: A549 miR-34 inducible, Hoechst nuclei count, 48 h
# [14] = MELAS cybrid and Rieske KO viability enhancers – cell-based, MELAS cybrids, Rieske KO mouse fibroblasts, CellTiter-Glo, primary screen (AID 1508586;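 active = mean z-score across replicates of 1.96 or higher in either the MELAS or the Rieske mutant cell line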;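 note: z relative to plate mean and SD of compound and empty wells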); conditions: low glucose
# [15] = biological target: NAD(+) hydrolase SARM1 (Homo sapiens) (UniProt Q6SZW1); assay: blocking NAD cleavage by SARM1 SAM-TIR – cell lysate, NAD-Glo luminescence (AID 1508614;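 active = compound whose remaining NAD level is above about 45 nM, limit read from the data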;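 note: higher remaining NAD means stronger inhibition of SARM1 NADase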); conditions: SAM-TIR HEK293T lysate NADase, at 1 µM, stronger effect = higher value
# [16] = biological target: Mitogen-activated protein kinase 7 (Homo sapiens) (UniProt Q13164); assay: Gal4-ERK5 driven luciferase induction – cell-based, HTS, primary screen (AID 1508626;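 active = luciferase signal above three times the same-plate solvent-only control wells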;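 note: luciferase driven by Gal4-ERK5 fusion binding five Gal4 sites before minimal TATA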); conditions: HeLa Gal4-ERK5 transactivation, 18 h, at 5 µM, stronger effect = higher value
# F380Y = assay: BK channel mutant inhibitors and activators – cell-based, U2OS BacMam, thallium flux, beta subunits, selectivity assay, profiling panel (AID 1259406); conditions: U2OS BacMam BK variants, at 30 µM;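 note: initial slope of Thallos dye fluorescence rise after thallium is added; log ratio against the mean of 0.3% DMSO vehicle wells on the same plate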
# F380Y/beta2Delta = assay: as above; conditions: U2OS BacMam BK variants, at 30 µM
# [17] = biological target: Calcium-activated potassium channel subunit alpha-1 (Homo sapiens) + Leucine-rich repeat-containing protein 26 (Homo sapiens) (UniProt Q12791+Q2I0M4); assay: as above; conditions: U2OS BacMam BK variants, F380Y/Slo1WT/gamma1, at 30 µM
# [18] = EMT-state selective cytotoxicity in co-culture – imaging, PC-3E GFP, TEM4-18 mCherry, primary screen (AID 1345086;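 active = compounds killing one labelled cell type while sparing the other, by normalised counts and ratio limits, not self-fluorescent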;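 for all read-outs here: cells exposed to compound for 72 h before imaging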;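 for red/green cell ratio (normalised): normalised mesenchymal count divided by normalised epithelial count so high means epithelial killing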); conditions: PC-3E GFP / TEM4-18 mCherry co-culture, imaging cell counts, at 1 µM; for red/green cell ratio (normalised): actives lie on both sides, counts scaled to control wells, 1 = unselective
# [19] = stronger effect = lower value, cell number ratio, induced over uninduced
# [20] = measured here: relative caspase fold change +Dox/-Dox
# [21] = measured here: total cells with miR-34 induction, stronger effect = lower value
# [22] = measured here: total cells without miR-34 induction
# [23] = MELAS cybrid survival, CellTiter-Glo 48 h, stronger effect = higher value
# [24] = Rieske KO mouse fibroblast survival, CellTiter-Glo 72 h
# [25] = measured here: epithelial PC-3E GFP cell survival
# [26] = measured here: mesenchymal TEM4-18 mCherry cell survival
# Chain of NAD(+) hydrolase SARM1 (Homo sapiens) (Q6SZW1 whole entry, looked up, the tested form may be a part): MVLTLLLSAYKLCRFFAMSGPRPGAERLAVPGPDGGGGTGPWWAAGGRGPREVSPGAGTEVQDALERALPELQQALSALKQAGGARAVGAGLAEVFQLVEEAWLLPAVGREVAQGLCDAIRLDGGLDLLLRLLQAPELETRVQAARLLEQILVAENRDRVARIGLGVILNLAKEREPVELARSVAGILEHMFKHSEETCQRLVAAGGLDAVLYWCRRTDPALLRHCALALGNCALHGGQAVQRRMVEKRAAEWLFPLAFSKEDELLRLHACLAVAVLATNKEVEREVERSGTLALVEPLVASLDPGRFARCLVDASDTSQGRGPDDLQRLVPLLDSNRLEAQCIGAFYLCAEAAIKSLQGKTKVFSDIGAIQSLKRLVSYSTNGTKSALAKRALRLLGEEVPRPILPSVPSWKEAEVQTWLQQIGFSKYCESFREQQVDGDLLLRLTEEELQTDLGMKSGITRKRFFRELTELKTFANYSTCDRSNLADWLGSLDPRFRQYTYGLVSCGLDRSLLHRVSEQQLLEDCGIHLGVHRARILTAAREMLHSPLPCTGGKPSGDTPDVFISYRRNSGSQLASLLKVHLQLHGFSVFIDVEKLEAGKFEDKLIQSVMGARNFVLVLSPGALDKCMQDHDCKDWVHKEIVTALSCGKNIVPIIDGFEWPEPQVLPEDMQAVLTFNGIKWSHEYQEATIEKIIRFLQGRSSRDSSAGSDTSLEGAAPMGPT
# Chain of Mitogen-activated protein kinase 7 (Homo sapiens) (Q13164 whole entry, looked up, the tested form may be a part): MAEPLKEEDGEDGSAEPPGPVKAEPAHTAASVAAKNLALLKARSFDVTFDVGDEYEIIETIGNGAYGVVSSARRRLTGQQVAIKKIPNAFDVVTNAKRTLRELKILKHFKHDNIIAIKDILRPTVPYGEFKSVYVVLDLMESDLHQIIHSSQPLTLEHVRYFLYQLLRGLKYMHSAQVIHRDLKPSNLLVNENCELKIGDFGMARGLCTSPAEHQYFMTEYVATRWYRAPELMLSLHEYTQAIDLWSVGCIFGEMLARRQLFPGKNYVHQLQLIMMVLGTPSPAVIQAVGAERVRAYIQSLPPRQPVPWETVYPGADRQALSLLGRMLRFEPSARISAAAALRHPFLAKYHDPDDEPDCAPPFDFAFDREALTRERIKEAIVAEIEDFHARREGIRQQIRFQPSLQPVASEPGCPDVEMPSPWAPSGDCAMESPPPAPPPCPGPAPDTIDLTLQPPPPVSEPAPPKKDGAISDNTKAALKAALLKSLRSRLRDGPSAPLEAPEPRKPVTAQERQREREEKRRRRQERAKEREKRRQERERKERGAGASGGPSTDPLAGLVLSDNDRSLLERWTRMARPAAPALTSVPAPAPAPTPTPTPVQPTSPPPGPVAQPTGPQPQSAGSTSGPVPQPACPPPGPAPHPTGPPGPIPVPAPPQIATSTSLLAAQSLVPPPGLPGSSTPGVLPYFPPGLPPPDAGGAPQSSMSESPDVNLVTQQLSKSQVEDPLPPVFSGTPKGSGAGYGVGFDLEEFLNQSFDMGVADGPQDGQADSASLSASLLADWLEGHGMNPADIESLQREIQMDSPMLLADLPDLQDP
# Chain of 6-phosphogluconate dehydrogenase, decarboxylating (Homo sapiens) (P52209 whole entry, looked up): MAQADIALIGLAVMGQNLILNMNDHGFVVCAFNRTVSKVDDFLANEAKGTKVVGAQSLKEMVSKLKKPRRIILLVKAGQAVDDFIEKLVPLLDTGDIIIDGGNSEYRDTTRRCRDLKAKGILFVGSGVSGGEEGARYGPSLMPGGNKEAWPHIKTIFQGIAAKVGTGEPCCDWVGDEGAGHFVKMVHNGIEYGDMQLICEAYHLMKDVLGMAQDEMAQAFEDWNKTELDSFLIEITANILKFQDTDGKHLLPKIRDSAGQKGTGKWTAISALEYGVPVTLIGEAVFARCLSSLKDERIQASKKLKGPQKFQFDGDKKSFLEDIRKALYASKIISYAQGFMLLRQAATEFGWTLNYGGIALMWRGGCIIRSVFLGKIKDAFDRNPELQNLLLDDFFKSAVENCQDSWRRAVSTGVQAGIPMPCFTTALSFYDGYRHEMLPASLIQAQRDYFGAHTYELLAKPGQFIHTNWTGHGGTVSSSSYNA
# Chain of Calcium-activated potassium channel subunit alpha-1 (Homo sapiens) + Leucine-rich repeat-containing protein 26 (Homo sapiens) (Q2I0M4 whole entry, looked up, one chain of several): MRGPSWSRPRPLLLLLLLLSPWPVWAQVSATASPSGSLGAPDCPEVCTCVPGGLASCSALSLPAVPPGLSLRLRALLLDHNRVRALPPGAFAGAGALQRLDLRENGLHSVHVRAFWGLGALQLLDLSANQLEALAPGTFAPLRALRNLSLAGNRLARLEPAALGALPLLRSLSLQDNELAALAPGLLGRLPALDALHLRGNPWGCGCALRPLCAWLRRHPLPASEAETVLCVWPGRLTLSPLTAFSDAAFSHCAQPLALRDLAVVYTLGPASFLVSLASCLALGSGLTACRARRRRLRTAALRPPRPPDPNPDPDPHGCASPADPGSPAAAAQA
smiles,measurement,setting,value
COc1cc([C@@H]2c3cc4c(cc3[C@H](O)[C@H]3COC(=O)[C@H]23)OCO4)cc(OC)c1OC,inhibition,[1],-0.45% (inactive)
same,inhibition,[2],1.05% (inactive)
same,fluorescence ratio,[3],1.03 (inactive)
same,nuclear beta-catenin stimulation,[4]; at 10 µM,81% (active)
same,nuclear beta-catenin stimulation,"[4]; stimulation, at 2 µM",77%
same,insulin secretion stimulation,[5],1.25% (inactive)
same,viability decrease,[6],102% (active)
same,tube area decrease,[7],109% (active)
same,GLP1 secretion stimulation,[8],2% (inactive)
same,inhibition of viability,[9],73.1% (active)
same,viability decrease (inhibition),[10],49.9% (inactive)
same,viability decrease (inhibition),[11],64% (active)
same,inhibition,[12],10.7% (inactive)
same,fold change,[13]; [19],1.05 (inactive) and 1.04 (inactive) and 0.981 (inactive)
same,fold change,[13]; [20],0.525 and 0.993 and 1.97
same,cell count,[13]; [21],2300 and 1910 and 1870
same,cell count,[13]; [22],2200 and 1830 and 1900
same,z-score,[14]; [23],-2.59 (inactive)
same,z-score,[14]; [24],1.94
same,remaining NAD,[15],10 nM (inactive)
same,luciferase signal,[16],92 AU (inactive)
same,log fold change Tl+ flux,F380Y,0.0196 (inactive)
same,log fold change Tl+ flux,F380Y/beta2Delta,0.00366 (inactive)
same,log fold change Tl+ flux,[17],0.0135 (inactive)
CC(COc1ccccc1)NC(C)C(O)c1ccc(O)cc1 (stereo unspecified),inhibition,[1],-4.09% (inactive)
same,inhibition,[2],1.81% (inactive)
same,fluorescence ratio,[3],0.91 (inactive)
same,nuclear beta-catenin stimulation,[4]; at 10 µM,2.4% (inactive)
same,nuclear beta-catenin stimulation,"[4]; stimulation, at 2 µM",-1%
same,insulin secretion stimulation,[5],3% (inactive)
same,viability decrease,[6],-3.4% (inactive)
same,tube area decrease,[7],15.3% (inactive)
same,GLP1 secretion stimulation,[8],2.4% (inactive)
same,inhibition of viability,[9],18.7% (inactive)
same,viability decrease (inhibition),[10],42.3% (inactive)
same,viability decrease (inhibition),[11],-4.6% (inactive)
same,inhibition,[12],0.0758% (inactive)
same,fold change,[13]; [19],0.93 (inactive) and 0.88 (inactive)
same,fold change,[13]; [20],1.41 and 1.05
same,cell count,[13]; [21],10000 and 8140
same,cell count,[13]; [22],10800 and 9240
same,z-score,[14]; [23],0.843 (inactive)
same,z-score,[14]; [24],0.798
same,remaining NAD,[15],10 nM (inactive)
same,luciferase signal,[16],72 AU (inactive)
same,log fold change Tl+ flux,F380Y,-0.000146 (inactive)
same,log fold change Tl+ flux,F380Y/beta2Delta,0.0627 (inactive)
same,log fold change Tl+ flux,[17],-0.0341 (inactive)
CN(C)CC/C=C1\c2ccccc2COc2ccccc21,inhibition,[1],-1.36% (inactive)
same,inhibition,[2],4.1% (inactive)
same,fluorescence ratio,[3],0.9 (inactive)
same,nuclear beta-catenin stimulation,[4]; at 10 µM,-0.4% (inactive)
same,nuclear beta-catenin stimulation,"[4]; stimulation, at 2 µM",0.3%
same,insulin secretion stimulation,[5],-0.9% (inactive)
same,viability decrease,[6],-44.3% (inactive)
same,tube area decrease,[7],-0.9% (inactive)
same,GLP1 secretion stimulation,[8],5.2% (inactive)
same,inhibition of viability,[9],12% (inactive)
same,viability decrease (inhibition),[10],54.8% (active)
same,viability decrease (inhibition),[11],-3.7% (inactive)
same,inhibition,[12],2.99% (inactive)
same,fold change,[13]; [19],0.953 (inactive) and 0.908 (inactive) and 0.946 (inactive)
same,fold change,[13]; [20],1.39 and 2.7 and 1.08
same,cell count,[13]; [21],9160 and 8980 and 8750
same,cell count,[13]; [22],9610 and 9880 and 9250
same,z-score,[14]; [23],0.295 (inactive)
same,z-score,[14]; [24],0.581
same,remaining NAD,[15],10 nM (inactive)
same,luciferase signal,[16],96 AU (inactive)
same,log fold change Tl+ flux,F380Y,0.0501 (inactive)
same,log fold change Tl+ flux,F380Y/beta2Delta,0.0812 (active)
same,log fold change Tl+ flux,[17],0.0287 (inactive)
c1ccc2c(CC3=NCCN3)cccc2c1,inhibition,[1],-3.18% (inactive)
same,inhibition,[2],-2.76% (inactive)
same,fluorescence ratio,[3],1.02 (inactive)
same,nuclear beta-catenin stimulation,[4]; at 10 µM,0.4% (inactive)
same,nuclear beta-catenin stimulation,"[4]; stimulation, at 2 µM",1.1%
same,insulin secretion stimulation,[5],-1.7% (inactive)
same,viability decrease,[6],-2.25% (inactive)
same,tube area decrease,[7],20.2% (inactive)
same,GLP1 secretion stimulation,[8],2.8% (inactive)
same,inhibition of viability,[9],-0.7% (inactive)
same,viability decrease (inhibition),[10],19.7% (inactive)
same,viability decrease (inhibition),[11],8% (inactive)
same,inhibition,[12],-9.35% (inactive)
same,red/green cell ratio (normalised),[18],0.84 (inactive)
same,normalised cell number,[18]; [25],1.03
same,normalised cell number,[18]; [26],0.86
same,z-score,[14]; [23],-0.272 (inactive) and 0.214 (inactive) and 0.142 (inactive)
same,z-score,[14]; [24],-0.0845 and -0.183 and -0.115
same,remaining NAD,[15],10 nM (inactive)
same,luciferase signal,[16],44 AU (inactive)
same,log fold change Tl+ flux,F380Y,-0.0182 (inactive)
same,log fold change Tl+ flux,F380Y/beta2Delta,-0.014 (inactive)
same,log fold change Tl+ flux,[17],0.0291 (inactive)
CC(C)Oc1ccc2c(=O)c(-c3ccccc3)coc2c1,inhibition,[1],3.56% (inactive)
same,inhibition,[2],5.29% (inactive)
same,fluorescence ratio,[3],1.04 (inactive)
same,nuclear beta-catenin stimulation,[4]; at 10 µM,1.8% (inactive) and 1% (inactive)
same,nuclear beta-catenin stimulation,"[4]; stimulation, at 2 µM",-1.4% and 0.1%
same,insulin secretion stimulation,[5],1.75% (inactive) and -0.3% (inactive)
same,viability decrease,[6],45.8% (inactive) and -14.2% (inactive)
same,tube area decrease,[7],-10.2% (inactive) and -25.5% (inactive)
same,GLP1 secretion stimulation,[8],-2.3% (inactive) and -2.1% (inactive)
same,inhibition of viability,[9],75.7% (active) and 54.6% (active)
same,viability decrease (inhibition),[10],58.3% (active) and 71% (active)
same,viability decrease (inhibition),[11],38.2% (inactive) and 30.5% (inactive)
same,inhibition,[12],8.55% (inactive)
same,fold change,[13]; [19],0.928 (inactive) and 0.917 (inactive)
same,fold change,[13]; [20],1.09 and 1.31
same,cell count,[13]; [21],8700 and 8850
same,cell count,[13]; [22],9370 and 9660
same,z-score,[14]; [23],-0.279 (inactive) and 1.99 (active)
same,z-score,[14]; [24],0.976 and 0.611
same,remaining NAD,[15],10 nM (inactive)
same,luciferase signal,[16],56 AU (inactive)
same,log fold change Tl+ flux,F380Y,-0.0497 (inactive)
same,log fold change Tl+ flux,F380Y/beta2Delta,-0.052 (inactive)
same,log fold change Tl+ flux,[17],-0.0126 (inactive)
CN(C)c1ccc(O)c2c1C[C@H]1C[C@H]3[C@H](N(C)C)C(=O)C(C(N)=O)=C(O)[C@@]3(O)C(=O)C1=C2O,inhibition,[1],-8.64% (inactive)
same,inhibition,[2],0.29% (inactive)
same,fluorescence ratio,[3],0.89 (inactive)
same,nuclear beta-catenin stimulation,[4]; at 10 µM,3.7% (inactive)
same,nuclear beta-catenin stimulation,"[4]; stimulation, at 2 µM",6.6%
same,insulin secretion stimulation,[5],1.5% (inactive)
same,viability decrease,[6],-31.1% (inactive)
same,tube area decrease,[7],6.7% (inactive)
same,GLP1 secretion stimulation,[8],-1.4% (inactive)
same,inhibition of viability,[9],17.9% (inactive)
same,viability decrease (inhibition),[10],65.6% (active)
same,viability decrease (inhibition),[11],74.4% (active)
same,inhibition,[12],-17.9% (inactive)
same,red/green cell ratio (normalised),[18],1.2 (inactive)
same,normalised cell number,[18]; [25],0.99
same,normalised cell number,[18]; [26],1.19
same,fold change,[13]; [19],1.15 (inactive) and 0.819 (inactive) and 0.689 (active)
same,fold change,[13]; [20],0.974 and 2.86 and 1.89
same,cell count,[13]; [21],2650 and 5110 and 3260
same,cell count,[13]; [22],2300 and 6240 and 4740
same,z-score,[14]; [23],-2.76 (inactive) and 0.283 (inactive)
same,z-score,[14]; [24],-3.81 and -1.93
same,remaining NAD,[15],10 nM (inactive)
same,luciferase signal,[16],52 AU (inactive)
same,log fold change Tl+ flux,F380Y,-0.0263 (inactive)
same,log fold change Tl+ flux,F380Y/beta2Delta,0.045 (inactive)
same,log fold change Tl+ flux,[17],0.0283 (inactive)
